Drawing on PubChem BioAssay, this text covers z-score for nine compounds.

The source made the active and inactive calls. How the calls were made is not given here.

The nature of this assay: blockers of DNA damage checkpoint Chk1 activation – imaging, HeLa, hydroxyurea, phospho-Chk1 nuclear intensity, primary screen (AID 1187). Further: test concentration not given here. The settings on record: hydroxyurea-induced phospho-Chk1 immunofluorescence imaging, higher = more signal.
On to `CO[C@H]1O[C@H](CO)[C@@H](OC(=O)CCc2ccccc2)[C@@H]2OC(=O)[C@@H](Cc3ccc4ccccc4c3)C/C=C/C[C@H](Cc3ccc4ccccc4c3)C(=O)O[C@@H]12`, for which the z-score was -0.343 (inactive).

With `C[C@H]1C2[C@H](Cc3ccccc3)NC(=O)[C@]23C(=O)N[C@@H](Cc2ccccc2)C(=O)N2CCC[C@H]2C(=O)NC/C=C/CC/C=C/C3[C@@H]2O[C@]12C` (some centres undefined), the z-score is -0.437 (inactive).

With `COC(=O)C(CC#Cc1ccc2c(c1)[C@]1(C(=O)N2)[C@H](C(=O)N2CCN(c3ncccn3)CC2)[C@H]2C(=O)O[C@H](c3ccccc3)[C@H](c3ccccc3)N2[C@@H]1c1ccc(O)cc1)C(=O)OC`, the z-score was -1.02 (inactive).

For the compound `CO[C@H]1O[C@H](CO)[C@@H](OC(=O)Nc2cccc(F)c2)[C@H](OC(=O)c2cc3ccccc3[nH]2)[C@H]1OC(=O)c1cc2ccccc2[nH]1`, the z-score is -0.455 (inactive).

With `COC(=O)C1=CC(c2ccc(CO)cc2)=CC(C2CC2)N(Cc2cc3c(cc2Br)OCO3)C=C1C(=O)OC` (centres undefined), the z-score is -0.0211 (inactive).

Turning to `C=CCOC(=O)[C@@H]1[C@H]2C(=O)O[C@H](c3ccccc3)[C@H](c3ccccc3)N2[C@H](c2ccc(OCCOC(=O)[C@H]3C[C@H]4C(=O)N[C@@H](CCCCN(C)C)C(=O)N4[C@H]3c3cccc(OCCO)c3)cc2)[C@@]12C(=O)Nc1ccccc12`, the z-score is -0.375 (inactive).

`C=C[C@@H](CO)NS(=O)(=O)c1ccc(Br)cc1`: the z-score is -0.695 (inactive).

Turning to `COC(=O)[C@@]1(Cc2ccc(F)cc2)[C@H]2c3cc(C(=O)N4CCCC4)n(CCSCCO)c3C[C@H]2CN1C(=O)c1ccccc1`, the z-score was 0.827 (inactive).

Take `O=C1C2C=CC(C(O)C3CC=CCC3)N(Nc3ccc([N+](=O)[O-])cc3)C2C(=O)N1c1ccccc1` (centres undefined): the z-score was -0.101 (inactive).
